Screening data as filed in PubChem BioAssay.
Sampled rows, rich in hits. Any-hit rate of the full collection: about 6.6%.
GDH-TPI inh = inhibits GDH-TPI coupling enzymes, artifact for Mtb FBA screen | GDH-TPI coupled enzyme counterscreen, NADH absorbance | inhibition, % at 4.8 µM | hit rate 1.2% among 360,000 | AID 588335; in the data active = inhibition above about 30%;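 note: 0% = DMSO wells and 100% = wells lacking the enzyme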
Mtb FBA inh = inhibitors of M. tuberculosis fructose-bisphosphate aldolase. purified M. tuberculosis FBA, fluorescence read-out. inhibition, % at 1 µM. hit rate 2.3% among 360,000; in the data active = inhibition above about 27%;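 note: 0% = vehicle and 100% = reference inhibitor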
Target sequence (P9WQA3 whole entry, looked up): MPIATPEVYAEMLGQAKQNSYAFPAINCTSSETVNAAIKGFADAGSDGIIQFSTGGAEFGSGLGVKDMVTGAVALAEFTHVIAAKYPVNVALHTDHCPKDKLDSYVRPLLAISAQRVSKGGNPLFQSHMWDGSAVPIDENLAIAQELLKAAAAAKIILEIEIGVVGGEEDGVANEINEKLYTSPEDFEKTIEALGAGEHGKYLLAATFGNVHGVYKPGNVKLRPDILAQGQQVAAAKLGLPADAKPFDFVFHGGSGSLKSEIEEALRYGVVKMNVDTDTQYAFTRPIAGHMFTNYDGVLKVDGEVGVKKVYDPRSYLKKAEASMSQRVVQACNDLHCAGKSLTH
BoNT-A LC inh2 = inhibitors of Botulinum neurotoxin A light chain protease | multiplex microsphere protease substrate cleavage, flow cytometry | AID 588499 | hit rate 0.17% among 360,000 | inhibition, % at 10 µM; note: plate controls were buffer without enzyme for full effect and enzyme alone for no effect
Autofluor counter = compound fluorescence in toxin protease inhibitor counterscreen; compound autofluorescence counterscreen, microsphere flow cytometry; stronger effect = higher value; fluorescence intensity (no concentration beside the values); hit rate 3.1% among 360,000; in the data active = fluorescence intensity above about 16000; inconclusive = no clear call, values can overlap the other calls
Anthrax LF inh2 = blocks Bacillus anthracis lethal factor protease; P15917; multiplex microsphere protease cleavage assay, LF; inhibition, % at 10 µM; hit rate 0.12% among 360,000; note: plate controls were buffer without enzyme for full effect and enzyme alone for no effect
BoNT F protease = inhibitors of Botulinum neurotoxin F light chain protease. Multiplex microsphere protease cleavage assay, flow cytometry. inhibition, % at 10 µM. hit rate 0.22% among 360,000. AID 588497; in the data active = inhibition above about 35%, passing the limit was not always enough; inconclusive = no clear call, values can overlap the other calls; note: plate controls were buffer without enzyme for full effect and enzyme alone for no effect
An asterisk follows results filed as active. Cut-off read from the data, not from the text of the source, unless noted: active = inhibition above about 30%; inconclusive = no clear call, values can overlap the other calls; inactive = below that.

Screening COc1ccc(CCNC(=O)CSc2nncn2N)cc1OC returned GDH-TPI inh -9.3, Mtb FBA inh -0.5, BoNT-A LC inh2 -0.5, Autofluor counter 7993, Anthrax LF inh2 3.2 and BoNT F protease 0.6.
`Nc1ncnc2nc(SCc3ccccc3)[nH]c12` gave GDH-TPI inh -16.1, Mtb FBA inh -1.4, BoNT-A LC inh2 -0.6, Autofluor counter 2882, Anthrax LF inh2 -1.0 and BoNT F protease 2.8.
`COc1ccc(NC(=O)CN(Cc2ccccc2)S(C)(=O)=O)cc1` gave GDH-TPI inh 5.0, Mtb FBA inh -0.9, BoNT-A LC inh2 1.7, Autofluor counter 23289*, Anthrax LF inh2 -0.1 and BoNT F protease 0.3.
Screening CC(NC(=O)c1ccc2nc(Cc3cccc(Cl)c3)oc2c1)c1ccncn1 (stereo unspecified) returned GDH-TPI inh 3.1, Mtb FBA inh -2.8, BoNT-A LC inh2 -0.7, Autofluor counter 3642, Anthrax LF inh2 -0.7 and BoNT F protease -1.4.
For Cc1ccc2nc(-c3ccccn3)[nH]c2c1 the results were GDH-TPI inh 9.6 and Mtb FBA inh 5.1.
Screening COc1cc(C(=O)NCC(c2cccs2)N2CCOCC2)ccc1OCc1ccc(Cl)cc1 (stereo unspecified) returned GDH-TPI inh 7.4, Mtb FBA inh -3.5, BoNT-A LC inh2 -0.2, Autofluor counter 3466, Anthrax LF inh2 -1.0 and BoNT F protease -4.0.
For CN1CCN(c2oc(-c3ccc([N+](=O)[O-])cc3)nc2C#N)CC1 the results were GDH-TPI inh 13.2 and Mtb FBA inh -1.0.
Screening O=C(NNC(=O)c1ccc2ccccc2c1)c1cccc(Br)c1 returned GDH-TPI inh -6.0, Mtb FBA inh -0.5, BoNT-A LC inh2 0.0, Autofluor counter 3708, Anthrax LF inh2 -2.8 and BoNT F protease 1.5.
Screening COc1ccc(C(=O)N/C(=C/c2cccs2)c2nc3ccccc3[nH]2)cc1OC returned GDH-TPI inh 47.5*, Mtb FBA inh 3.2, BoNT-A LC inh2 0.2, Autofluor counter 2536, Anthrax LF inh2 -1.9 and BoNT F protease 0.4.
For N#Cc1c(N)c(C(=O)c2ccccc2)n2c1CCC2 the results were GDH-TPI inh 3.9, Mtb FBA inh 3.0, BoNT-A LC inh2 -2.9, Autofluor counter 23949*, Anthrax LF inh2 -1.3 and BoNT F protease -5.3.
Screening CCn1c(CNC(=O)c2ccc(F)cc2)cc2ccccc21 returned GDH-TPI inh 7.7, Mtb FBA inh 1.4, BoNT-A LC inh2 -1.7, Autofluor counter 3947, Anthrax LF inh2 -8.7 and BoNT F protease -9.4.
`Cc1cc(NS(=O)(=O)c2ccc(NC(=O)c3oc4ccccc4c3C)cc2)no1` gave GDH-TPI inh 15.7, Mtb FBA inh 1.3, BoNT-A LC inh2 0.3, Autofluor counter 22342*, Anthrax LF inh2 2.7 and BoNT F protease -0.6.
`Cc1cc(Nc2ccccc2Cl)nc(-c2ccccc2O)n1` gave GDH-TPI inh 6.3, Mtb FBA inh -3.2, BoNT-A LC inh2 0.3, Autofluor counter 4056, Anthrax LF inh2 2.8 and BoNT F protease 35.9*.
CCS(=O)(=O)Nc1cccc(-c2nc3cccnc3s2)c1 was read as GDH-TPI inh 5.2 and Mtb FBA inh 2.6.
For FC(F)(F)c1ccc(Oc2ccc3c(C(F)(F)F)cc(C(F)(F)F)nc3n2)cc1 the results were GDH-TPI inh -11.2, Mtb FBA inh 1.5, BoNT-A LC inh2 0.8, Autofluor counter 22830*, Anthrax LF inh2 -0.2 and BoNT F protease 1.8.
`Cc1c(-n2c(SCC(=O)C(C)(C)C)nc3ccccc3c2=O)c(=O)n(-c2ccccc2)n1C` gave GDH-TPI inh 7.6, Mtb FBA inh 144.6*, BoNT-A LC inh2 0.3, Autofluor counter 3164, Anthrax LF inh2 -2.2 and BoNT F protease 1.4.
For Cc1ccc(C2=NN(CC(=O)NCc3ccco3)C(=O)CC2)cc1 the results were GDH-TPI inh 4.9, Mtb FBA inh 2.4, BoNT-A LC inh2 -0.1, Autofluor counter 2565, Anthrax LF inh2 0.0 and BoNT F protease -0.3.
Screening Cn1nnc2sc3c(c2c1=O)CCCC3 returned GDH-TPI inh 27.9, Mtb FBA inh -2.3, BoNT-A LC inh2 -2.2, Autofluor counter 23005*, Anthrax LF inh2 -1.2 and BoNT F protease -5.2.
